Experimental data reported in PubChem BioAssay AID488890 (Southern Research Specialized Biocontainment Screening …, 2010).
Hit rate of the full screen: of about 320,000 compounds, about 1,300 (0.41%) were called active. About 3% were inconclusive and are not listed. No rule for the calls is given here. Not all results are given here. Potency and affinity values are given separately.

Assay: growth inhibition of non-replicating M. tuberculosis (AID 488890);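 also: plate controls were DMSO cells for no effect and high antibiotic wells for full effect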
Settings: Mycobacterium tuberculosis non-replicating, at 25 µM, stronger effect = higher value

Row | Compound | inhibition [%]
1 | CCc1ccc(C(=O)NNc2cc(Cl)cc(Cl)c2)cc1 | 67.2
2 | CN(C)c1ccc(NC(=O)CCCCCn2nnc3ccccc3c2=O)cc1 | 2.13
3 | O=[N+]([O-])c1cccc(-c2nnc(-c3ccccc3F)o2)c1 | 35.9
4 | O=[N+]([O-])c1cccc(-c2nnc(-c3ccccc3)o2)c1 | 75.3
5 | Cc1ccc(C(=O)Nc2ccc(C(=O)N/N=C/c3ccc(C)o3)cc2)cc1 | 9.26
6 | Cc1cccc(NC(=O)CCNS(=O)(=O)c2ccc(Cl)cc2)c1 | -5.22
7 | CCOC(=O)C1(Cc2ccc(OC)cc2)CCN(C(=O)CN2CCOC2=O)CC1 | -7.21
8 | CN(C)S(=O)(=O)c1ccc(Oc2ccccc2)cc1 | 27.6
9 | CN(C)S(=O)(=O)c1ccc(C(=O)OCCc2ccccc2)cc1 | 42.9
10 | COc1cc(/C=N/Nc2ccc(Cl)c(C(=O)O)c2)ccc1OC(=O)c1ccc(F)cc1 | 52.6
11 | O=C(NC(NNc1ccc([N+](=O)[O-])cc1)(C(F)(F)F)C(F)(F)F)c1ccc(F)cc1 | 29.8
12 | CC(C)c1ccc2[nH]c3c(c2c1)CCCC3=O | 6.88
13 | O=C(NN=C1CCCCCC1)c1ccncc1 | 70.4
14 | O=C(N/N=C1\CCCc2c1[nH]c1ccc([N+](=O)[O-])cc21)c1ccncc1 | -12.5
15 | Nc1ccc(C(=O)N/N=C2\CCCc3c2[nH]c2ccccc32)cc1 | 19.8
16 | CC(/C=C/c1ccc2c(c1)OCO2)=N\NC(=O)c1cccc([N+](=O)[O-])c1 | 68.6
17 | CC1=C(/C=C/C(=O)O)C(C)(C)CCC1 | 13.1
18 | CC1=C(/C=C/C(C)=C/C=C/C(C)=C/C(=O)O)C(C)(C)CCC1 | 15.6
19 | C/C(=N\NC(=O)c1cccc([N+](=O)[O-])c1)c1ccncc1 | 8.18
20 | COc1cc(NC(=O)CN2CCN(c3ccccc3)CC2)c(C)cc1[N+](=O)[O-] | -14
21 | O=C1C(c2ccccc2)=C(N2CC2)c2ccccc21 | 15.4
22 | Nc1c(C(=O)c2ccccc2)sc2c1c(=O)[nH]c(=O)n2-c1ccccc1 | 6.25
23 | CCOC(=O)c1nn(-c2cccc(Cl)c2)c2nc(Nc3ccccc3)cc(=O)n12 | 63.6
24 | CCOC(=O)c1nn(-c2ccc(F)cc2)c2nc(Nc3ccccc3)cc(=O)n12 | 75.5

Row | Compound | inhibition [%]
25 | Cc1cc(C(=O)N2CCCC(N3CCN(c4ccccc4C)CC3)C2)n(C)n1 (stereo not given) | 8.85
26 | CCN1CCN(C2CC(=O)NC2=O)CC1 (stereo not given) | -2.18
27 | Cc1ccc(NC(=O)C2CCN(C(=O)N3CCOc4ccccc43)CC2)cc1 | 25.7
28 | Oc1ccc(Br)cc1CN1CCCCCCC1 | 8.51
29 | Oc1ccc2ccccc2c1CN1CCCC1 | 21.4
30 | O=C(NC1CCCCC1)C1CCCN(S(=O)(=O)c2cccc3cccnc23)C1 (stereo not given) | -8.57
31 | CCOC(=O)c1cc(=O)cc(C(=O)OCC)o1 | -3.36
32 | CCOC(=O)c1cc(=O)c2c([N+](=O)[O-])ccc(OC)c2o1 | -14.2
33 | COc1cccc(C(=O)NCC(=O)NCc2cc(=O)n(C)c(=O)n2C)c1OC | -9.9
34 | O=C1CNC(=S)N1C1CCCCCC1 | 0.27
35 | O=C(CCN1C(=O)S/C(=C/c2ccc(F)cc2)C1=O)Nc1ccc(O)c(C(=O)O)c1 | -1.86
36 | O=C(CCN1C(=O)S/C(=C\c2ccc(F)cc2)C1=O)Nc1ccc(O)cc1C(=O)O | 24.1
37 | CCCn1c(=O)c2ccccc2n2c(SCc3nnc(-c4ccccc4Br)o3)nnc12 | -5.68
38 | COC(=O)c1ccn(-c2nc(-c3ccco3)cc(C(F)(F)F)n2)n1 | -17.4
39 | O=C(COc1ccccc1Cl)c1ccc2c(c1)CCCC2 | 38.7
40 | Cc1ccc(CCC(=O)Nc2ccc(N(C)C)cc2)o1 | 39.5
41 | Cc1ccc(C)c(NC(=O)CCc2ccc(C)o2)c1 | 79.3
42 | Cc1ccc(CCC(=O)Nc2ccc([N+](=O)[O-])cc2Cl)o1 | 75.5
43 | Cc1cccc(NC(=O)CCc2ccc(C)o2)c1 | 25.7
44 | Cc1ccc(NC(=O)CCc2ccc(C)o2)c(C)c1 | 68.3
45 | Cc1ccc(CCC(=O)Nc2ccc(Cl)cc2)o1 | 79.5
46 | Cc1cccn2c(=O)c3cc(S(=O)(=O)c4ccccc4)c(=N)n(Cc4cccnc4)c3nc12 | -4.09
47 | Cc1ccc(C(=O)N2CCC(C(=O)Nc3cccc([N+](=O)[O-])c3)CC2)cc1 | 28.6
48 | Cc1ccccc1NC(=O)Cn1nc(C(=O)O)c2ccccc2c1=O | -3.67

Row | Compound | inhibition [%]
49 | Cc1ccc(C)c(-n2c(-c3csc(C)c3)n[nH]c2=S)c1 | 11.6
50 | CCCC(=O)Nc1ccc(C2C(=O)c3ccccc3C2=O)cc1 | -4.62
51 | O=C(Nc1ccc(N2CCN(C(=O)c3ccccc3)CC2)cc1)c1ccc2c(c1)OCO2 | 13.6
52 | CCOC(=O)N1CCC(NS(=O)(=O)c2cc3c(cc2C)NC(=O)CO3)CC1 | 8.95
53 | CCOC(=O)N1CCC(NC(=O)CN(C)S(=O)(=O)c2cc3c(cc2Cl)NC(=O)CO3)CC1 | 31.8
54 | O=C1NCC(O)=C1C=NCCO | -6.04
55 | Oc1ccccc1N=Cc1ccc[nH]1 | 72.2
56 | CCOc1ccc(NC(=O)CSc2nc(-c3cccs3)cc(C(F)(F)F)n2)c([N+](=O)[O-])c1 | 7.92
57 | CCN(CC)C(=O)CSc1nc2c(c(-c3cccnc3)c1C#N)CCCC2 | 24
58 | CN(c1ccccc1)S(=O)(=O)c1ccc(C(=O)OCC(=O)NCc2ccco2)cc1 | 18.2
59 | Nc1nonc1C(=O)N/N=C/c1ccc(Br)o1 | -9.49
60 | O=C(N/N=C/c1cccc([N+](=O)[O-])c1)c1cc2ccccc2o1 | 21.7
61 | Nc1nonc1C(=O)N/N=C/c1ccc(-c2cccc([N+](=O)[O-])c2)o1 | -4.42
62 | Cc1cc(C(=O)N/N=C/c2ccc([N+](=O)[O-])cc2)c(C)o1 | -13.2
63 | O=C(N/N=C/c1ccc([N+](=O)[O-])o1)c1ccccc1NS(=O)(=O)c1cccs1 | 48
64 | O=C(N/N=C/c1ccc([N+](=O)[O-])cc1)c1cc2ccccc2o1 | 6.74
65 | Cc1ccc(/C=N/NC(=O)c2cc(C)oc2C)o1 | 3.1
66 | O=C(N/N=C/c1ccc([N+](=O)[O-])cc1)c1ccc(NS(=O)(=O)c2cccs2)cc1 | 17.2
67 | O=S(=O)(Nc1nc2ccccc2nc1Cl)c1ccc2ccccc2c1 | 47.8
68 | Cc1ccc(NC(=O)COC(=O)C2CCN(c3ccc(C(F)(F)F)cn3)CC2)cc1C | 14.8
69 | N#Cc1nc(N2CCCCC2)nc(N2CCOCC2)n1 | 13.1
70 | C=CCn1c(CNC(=O)c2ccco2)nnc1SCC(=O)c1ccccc1 | 12.6
